HttQ103 aggreg = qHTS Multiplex Assay to Identify Dual Action Probes in a Cell Model of Huntington: Aggregate Formation (GFP); PC12 HttQ103-GFP aggregates, Acumen cytometry, 40 h; Potency, µM (series often up to 46.1 µM), for inactives: top-dose activity change, negative = inhibition, usual class: inhibitors; 220,000 compounds, 1.1% hits; AID 1688, 2009; further: potency means the concentration at half of the fitted maximal effect; on the % scale 0 is the no-effect control and ±100 the full control effect; nearly all actives have a fitted effect of over 60% in size
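Aggregates are detected as GFP objects 1–25 µm with signal 6 STDEV over background in lysates of induced PC12 cells. These carry Huntingtin exon 1 with 103 glutamines fused to GFP under an ecdysone promoter; compounds titrated.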
ALDH1A1 inh = qHTS Assay for Inhibitors of Aldehyde Dehydrogenase 1 (ALDH1A1); Aldehyde dehydrogenase 1A1 (Homo sapiens), P00352; Purified ALDH1A1, NADH fluorescence, propionaldehyde substrate; Potency, µM (titrated, usually from 75.3 µM), without a hit: top-dose activity, negative = inhibition, usual class: inhibitors; 220,000 compounds, 7.3% hits; AID 1030, 2008; active means well fitted inhibition curve with a large enough effect, not every such curve was filed as active; inconclusive means small, poorly fitted or top-dose-only effect, or another doubt; inactive means no such curve, though single readings can be large or run the other way;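 further: potency means the concentration at half of the fitted maximal effect; plate controls were no enzyme wells and a reference inhibitor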
PNC assembly inh = High Content Assay for Compounds that inhibit the Assembly of the Perinucleolar Compartment. PC3M PTB-GFP, PNC prevalence imaging, 16 h; stronger effect = lower value. activity change (PNC), negative = inhibition, % at 10 µM. 140,000 compounds, 3.1% hits. AID 2417, 2010;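 active means readout at or below -70, meaning at least 70% loss of cells showing the perinucleolar compartment, a nuclear body marking cancer cells; inconclusive means readout between -30 and a set limit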;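 further: plate controls were DMSO wells for no effect and camptothecin positive control wells for full effect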
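Compounds are pinned in duplicate onto adhered PC3M cells stably expressing GFP-tagged PTB and incubated 16 h at 37 C. Cells are then fixed, nuclei stained with Hoechst, and PNC-positive cells counted.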
HTT cytoprotect = qHTS Multiplex Assay to Identify Dual Action Probes in a Cell Model of Huntington: Cytoprotection (ATP); PC12 HTT-Q103 induced, cytoprotection, ATP luminescence, 40 h; Potency, µM (top dose mostly 56.4 µM), inactives show cytoprotection (ATP increase), usual class: activators; 230,000 compounds, 0.14% hits; AID 1471, 2008; further: potency means the concentration at half of the fitted maximal effect; % of control where 0% means no effect; nearly all actives have a fitted effect of over 45% in size
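Quantitative HTS on tebufenozide-induced (100 nM) PC12 cells expressing HTTQ103 exon 1–GFP; compounds tested as a concentration series; survival measured via cellular ATP.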
HPGD block = qHTS Assay for Inhibitors of HPGD (15-Hydroxyprostaglandin Dehydrogenase). 15-hydroxyprostaglandin dehydrogenase [NAD(+)] (Homo sapiens), P15428. purified HPGD, NADH fluorescence kinetic, PGE2 substrate. Potency, µM, inactives show at the highest dose activity change, negative = inhibition, hits mostly inhibitors. 150,000 compounds, 4.3% hits; active means well fitted inhibition curve with a large enough effect, not every such curve was filed as active; inconclusive means small, poorly fitted or top-dose-only effect, or another doubt; inactive means no such curve, though single readings can be large or run the other way; further: potency means the concentration at half of the fitted maximal effect; on the % scale 0 is the no-effect control and ±100 the full control effect
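20 nM HPGD preincubated 15 min at room temperature with compound in 50 mM Tris-HCl pH 8, 0.01% Tween 20. Started with 1 mM NAD+ and 30 uM prostaglandin E2; NADH fluorescence (360/450 nm) read 5 times over 30-s intervals, last minus first.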
CBFb-RUNX1 inh = qHTS Assay for Compounds Blocking the Interaction Between CBF-beta and RUNX1 for the Treatment of Acute Myeloid Leukemia; Runt-related transcription factor 1 (Homo sapiens) + Core-binding factor subunit beta …; AlphaScreen CBFb-His/RUNX1-biotin binding, biochemical; Potency, µM (highest dose often 59.8 µM), for inactives: at the highest dose activity, negative = inhibition, most hits filed as inhibitors; 230,000 tested, under 10 active; AID 1477, 2009; further: % of control where 0% means no effect
Target sequence (Q01196 whole entry, looked up): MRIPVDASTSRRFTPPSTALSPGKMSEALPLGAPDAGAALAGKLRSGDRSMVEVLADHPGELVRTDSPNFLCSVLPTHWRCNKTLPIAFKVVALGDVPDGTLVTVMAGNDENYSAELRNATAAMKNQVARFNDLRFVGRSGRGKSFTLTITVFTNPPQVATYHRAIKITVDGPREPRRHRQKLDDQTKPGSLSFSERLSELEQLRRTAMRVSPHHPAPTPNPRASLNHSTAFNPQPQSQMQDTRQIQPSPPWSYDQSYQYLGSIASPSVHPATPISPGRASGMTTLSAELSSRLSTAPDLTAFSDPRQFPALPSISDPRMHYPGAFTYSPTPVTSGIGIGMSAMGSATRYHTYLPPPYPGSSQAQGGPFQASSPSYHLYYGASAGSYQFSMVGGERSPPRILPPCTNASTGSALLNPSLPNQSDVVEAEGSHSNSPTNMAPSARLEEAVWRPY
Target sequence (Q13951 whole entry, looked up): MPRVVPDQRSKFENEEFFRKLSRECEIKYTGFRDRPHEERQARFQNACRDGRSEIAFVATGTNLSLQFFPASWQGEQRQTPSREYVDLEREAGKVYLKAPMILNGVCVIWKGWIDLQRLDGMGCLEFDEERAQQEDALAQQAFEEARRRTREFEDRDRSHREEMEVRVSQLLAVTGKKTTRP
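Interaction loss through any mechanism counts as activity. Pre-formed complex of His-CBF-beta and biotin-RUNX1 (30 nM apiece) is incubated with compound 15 min, then with 50 ng nickel and 50 ng streptavidin beads for 90 min before AlphaScreen detection.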
* = called active by the depositor; [ ] = remark or other dose. This is a sample that favours compounds with a hit; in the whole collection about 11% have one here. Unless noted, the call rests on the fitted dose curve; in most records, active means well fitted curve in the direction sought with a large enough effect; inconclusive means small, poorly fitted or top-dose-only effect, or another doubt; inactive means no such curve, though single readings can be large; an effect the other way counts as inactive or inconclusive.

O=C(c1cccc(Cl)c1)N1CCN(c2ncnc3c2cnn3-c2ccccc2)CC1 was read as ALDH1A1 inh 7.9µM* and CBFb-RUNX1 inh 5%.
CC(C)Sc1nnc(NC(=O)c2ccco2)s1 was read as HttQ103 aggreg 5%, ALDH1A1 inh 14µM*, HTT cytoprotect -89% and CBFb-RUNX1 inh 6%.
`O=c1c(-c2cc(F)cc(F)c2)nc2cnc(N3CCNCC3)nc2n1CCc1ccccc1` gave ALDH1A1 inh inconclusive, HTT cytoprotect -10% and HPGD block -29%.
For C[C@H](NC(N)=O)C(=O)Nc1ccc2c(c1)OCO2 the results were HttQ103 aggreg -4%[9.22 µM], HTT cytoprotect 1%[10 µM] and CBFb-RUNX1 inh 21%.
Screening COc1ccccc1Cn1c(SCC(N)=O)nc2c(oc3ccccc32)c1=O returned HttQ103 aggreg -12%[9.22 µM], ALDH1A1 inh 1.3µM*, HTT cytoprotect -20% and CBFb-RUNX1 inh -3%.
For O=c1oc2cc(Oc3ccc(C(F)(F)F)cc3[N+](=O)[O-])ccc2c2c1CCC2 the results were HttQ103 aggreg -27%, ALDH1A1 inh 16µM*, PNC assembly inh 25, HTT cytoprotect -5%[1.9 µM], HPGD block inconclusive and CBFb-RUNX1 inh 2%.
Screening CCOC(=O)CN1C(=O)c2ccccc2C1=O returned HttQ103 aggreg -2%, ALDH1A1 inh 5%, PNC assembly inh inconclusive, HTT cytoprotect 28%, HPGD block -7% and CBFb-RUNX1 inh 4%.
Screening CC(C)(C)c1ccc(-n2nc(C#N)c(Cl)cc2=O)cc1 returned HttQ103 aggreg 5µM*, ALDH1A1 inh 13µM*, HTT cytoprotect -192% and CBFb-RUNX1 inh -7%.
COCCCn1c(-c2ccco2)nc2ccccc2c1=O was read as HttQ103 aggreg -9%, ALDH1A1 inh 22µM*, PNC assembly inh -13, HTT cytoprotect 2%, HPGD block -3% and CBFb-RUNX1 inh 4%.
Screening NC(=S)Nc1cccc2cccnc12 returned HttQ103 aggreg -18%, ALDH1A1 inh -2%, PNC assembly inh 85, HTT cytoprotect 36%, HPGD block -13% and CBFb-RUNX1 inh -2%.
Screening Cc1cnc(C(=O)N2CCCC(C(=O)c3ccc(C(C)(C)C)cc3)C2)cn1 (configuration not stated) returned HttQ103 aggreg -1%[9.22 µM], ALDH1A1 inh 13µM*, HTT cytoprotect -71%[10 µM] and CBFb-RUNX1 inh -4%.
For Cn1c(CCN2CCCCC2)nc2cc([N+](=O)[O-])ccc21 the results were HttQ103 aggreg -2%, ALDH1A1 inh inconclusive, PNC assembly inh inconclusive, HTT cytoprotect -45%, HPGD block -27% and CBFb-RUNX1 inh -3%.
Screening Cc1cc(=O)[nH]c(N/N=C/c2ccc(OC(=O)c3cccnc3)cc2)n1 returned HttQ103 aggreg -2%, ALDH1A1 inh -6% and CBFb-RUNX1 inh -2%.
For COc1ccc(-c2cn(-c3ccccc3)c3[n+]2CCS3)cc1 the results were HttQ103 aggreg inconclusive, ALDH1A1 inh 13%, PNC assembly inh -24, HTT cytoprotect 2%[10 µM], HPGD block 1% and CBFb-RUNX1 inh -3%.
CCn1c(=O)cc(OCC(=O)Nc2ccc(OC)c(OC)c2)c2ccccc21 was read as HttQ103 aggreg 12%, ALDH1A1 inh 16µM*, HTT cytoprotect -12% and CBFb-RUNX1 inh -2%.
Screening CCOC(=O)c1c(NC(=O)C2CCCN(S(=O)(=O)c3ccccc3)C2)sc2c1CCCC2 (configuration not stated) returned HttQ103 aggreg 8%, ALDH1A1 inh inconclusive, PNC assembly inh -28, HTT cytoprotect 17%[10 µM], HPGD block -25% and CBFb-RUNX1 inh 4%.
For Nc1nc(SCc2ccccc2Cl)nc2nc3c(cc12)CCCC3 the results were HttQ103 aggreg -2%, ALDH1A1 inh inconclusive, PNC assembly inh 69, HTT cytoprotect -17%, HPGD block -8% and CBFb-RUNX1 inh 11%.
Screening CC(C)(C)c1nnc2sc(SCC(=O)c3ccccc3)nn2c1=O returned HttQ103 aggreg 26%, ALDH1A1 inh inconclusive, PNC assembly inh 16, HTT cytoprotect 18%[1.9 µM], HPGD block -22% and CBFb-RUNX1 inh 12%.
Screening N#CC1=C(N)NC(SCC(=O)c2ccccc2)=C(C#N)C12CCCC2 returned HttQ103 aggreg 24%, ALDH1A1 inh 13µM*, PNC assembly inh 54, HPGD block inconclusive and CBFb-RUNX1 inh -1%.
Screening C=C(C(C)=O)C(O)c1ccccc1 (configuration not stated) returned ALDH1A1 inh 4%, HTT cytoprotect -26%, HPGD block inconclusive and CBFb-RUNX1 inh -8%.
CCC(=O)N1CCc2cc(S(=O)(=O)NCCCN(CC)Cc3ccccc3)ccc21 was read as HttQ103 aggreg 6%, ALDH1A1 inh -3%, PNC assembly inh -16, HTT cytoprotect 18%, HPGD block -3% and CBFb-RUNX1 inh 5%.
`CC(C)(CO)N=Cc1c(O)[nH]c2ccccc12` gave HttQ103 aggreg -16%, ALDH1A1 inh 6%, PNC assembly inh -1, HTT cytoprotect 7%, HPGD block -1% and CBFb-RUNX1 inh 2%.
`COC1(OC)N=C(N)C2(C#N)C(c3cccc(Oc4ccccc4)c3)C12C#N` (configuration not stated) gave HttQ103 aggreg 2%, ALDH1A1 inh 22µM*, PNC assembly inh 36, HTT cytoprotect -14%, HPGD block -17% and CBFb-RUNX1 inh 2%.
Screening Cc1cccc(C)c1-n1c(C)cc(/C=N/NC(=O)CSc2ncccn2)c1C returned HttQ103 aggreg inconclusive, ALDH1A1 inh 10µM*, PNC assembly inh -15, HTT cytoprotect 8%[10 µM], HPGD block -15% and CBFb-RUNX1 inh 0%.

Bioassay records from PubChem BioAssay.
